# Measurements: PubChem BioAssay AID1626 (SRMLSC, 2009)
# In all, about 220,000 compounds went through this assay and about 2,000 (0.91%) were called active. Another 2% or so got no clear call; they are omitted. No stated cut-off is given here; in the data, inconclusive means inhibition above about 80% without an active follow-up result; inactive means below that; test concentration not stated here. Not all results are given here. Measured potencies and affinities stand elsewhere.
# Test: M. tuberculosis H37Rv growth inhibitors, H37Rv strain (AID 1626);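 further: bacteria incubated seven days before Alamar blue readout; 0% = bacteria only wells and 100% = bacteria with antibiotic wells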
# Conditions: active compounds read high, concentration not given here
row,Structure (SMILES),inhibition
1,O=C(C1CCN(Cc2ccc(F)cc2)CC1)N1CCN(C/C=C/c2ccccc2)CC1,5.92% (inactive)
2,O=C(Nc1ccc(F)cc1)N1CCN(C/C=C/c2ccccc2)CC1,-13% (inactive)
3,COCCNC(=O)CN(C)S(=O)(=O)c1ccc(Br)cc1,-4.89% (inactive)
4,Cc1cc(C(=O)c2ccc(Cl)cc2)c(NC(=O)CCl)s1,73.2% (inactive)
5,CCc1cc(C(=O)c2ccc(C)cc2)c(NC(=O)CCl)s1,76.6% (inactive)
6,O=C(CSc1nnc(-c2cccs2)o1)OCc1ccccc1,-0.9% (inactive)
7,COc1ccc(-c2nnc(SCC(=O)N3CCCCC3)o2)cc1OC,5% (inactive)
8,COc1ccc(OC)c(C(=O)CSc2nnc(-c3ccc(OC)c(OC)c3)o2)c1,-6.09% (inactive)
9,COc1ccc(-c2nnc(SCC(=O)N3CCCC3)o2)cc1OC,-0.93% (inactive)
10,COc1cc(-c2nnc(SCC(=O)c3ccc(C)cc3)o2)cc(OC)c1OC,2.03% (inactive)
11,O=C(CSc1nnc(-c2cccs2)o1)N1CCCCC1,1.5% (inactive)
12,O=C(CSc1nnc(-c2cccnc2)o1)OC1CCCCC1,-4.83% (inactive)
13,COc1ccc(-c2nnc(SCC(=O)N3CCOCC3)o2)cc1OC,-5.9% (inactive)
14,C=CCn1nnnc1-c1cc(Cl)cc(Cl)c1,2.4% (inactive)
15,CCCn1nc(C(=O)OCC(=O)c2c(N)n(C)c(=O)n(C)c2=O)c2ccccc2c1=O,5.18% (inactive)
16,N#Cc1c(/N=C/c2cccnc2)sc2c1CCCC2,2.15% (inactive)
17,O=C(CN1C(=O)c2ccccc2C1=O)Nc1cccc2cccnc12,7.46% (inactive)
18,CC1=CC(C)(C)N(C(=O)CSc2nncn2C)c2ccccc21,4.36% (inactive)
19,C=CCN(CC=C)S(=O)(=O)c1ccc(NC(=S)NC(=O)/C=C/c2cccc3ccccc23)cc1,2.67% (inactive)
20,CC(C)(C)OC(=O)NNC(=S)NCc1ccc(Cl)cc1,-13% (inactive)
21,CCc1ccc2[nH]c(=O)c(CN(Cc3ccccc3OC)C(=O)Nc3ccccc3OC)cc2c1,7.78% (inactive)
22,CC1CCN(C(=O)CSc2nnc(-c3cccnc3)n2C2CCCCC2)CC1,-2.09% (inactive)
23,COc1cc(-c2cc(C(=O)Nc3ccc(S(=O)(=O)Nc4ncccn4)cc3)c3ccccc3n2)cc(OC)c1OC,40.2% (inactive)
24,Cc1cc(C)cc(OCc2nnc(SCC(=O)N3CCN(c4ccccc4)CC3)o2)c1,-4.78% (inactive)
25,Cc1cccc(C(=O)c2c(N)sc3c2CCC(C)C3)c1 (configuration not stated),5.18% (inactive)

row,Structure (SMILES),inhibition
1,CCOc1ccc(S(=O)(=O)NCCN2CCOCC2)c2ccccc12,-4.29% (inactive)
2,CCOC(=O)C1(CC2CCCCO2)CCN(C(=O)Nc2ccccc2SC)CC1 (configuration not stated),6.6% (inactive)
3,CCC(=O)N1CCN(c2c(Cl)cccc2[N+](=O)[O-])CC1,4.63% (inactive)
4,CCCCN(CC)CCCNC(=S)Nc1ccc2nc3n(c(=O)c2c1)CCCCC3,-5.11% (inactive)
5,O=C(COC(=O)c1n[nH]c2ccccc12)Nc1ccccc1,-10.9% (inactive)
6,O=C(NCCN1CCOCC1)c1ccccc1[N+](=O)[O-],1.9% (inactive)
7,O=C(NCCN1CCOCC1)c1ccc(Cl)cc1[N+](=O)[O-],-10.2% (inactive)
8,O=C(NCCCN1CCOCC1)c1ccc(Cl)cc1[N+](=O)[O-],-0.73% (inactive)
9,O=C(NCCCN1CCOCC1)c1cc(Cl)ccc1[N+](=O)[O-],-3.28% (inactive)
10,COc1ccc(CNC(=O)COC(=O)c2n[nH]c3ccccc23)cc1,10.8% (inactive)
11,Cc1ccc(SC[C@H](CC(C)C)N2CCN(CCc3ccccc3)CCC2=O)cc1,16.3% (inactive)
12,CCOc1ccccc1-c1n[nH]c(=S)o1,6.98% (inactive)
13,COCCOC(=O)C1=C(C)NC(=O)NC1c1c(Cl)nc2c(C)cccn2c1=O (configuration not stated),-7.69% (inactive)
14,Cc1noc(C)c1S(=O)(=O)N1CCCC(C(=O)c2cccc(OC(C)C)c2)C1 (configuration not stated),0% (inactive)
15,Cc1nc2cc(C(=O)OCC(=O)NC(C)C(C)C)ccc2n1-c1ccccc1 (configuration not stated),-6.92% (inactive)
16,Cc1nc2cc(C(=O)OCC(=O)NC3CCS(=O)(=O)C3)ccc2n1-c1ccccc1 (configuration not stated),-9.28% (inactive)
17,CCCOc1ccc(/C(O)=C2/C(=O)C(=O)N(CCCOC)C2c2ccncc2)cc1 (configuration not stated),-0.21% (inactive)
18,COCCCNS(=O)(=O)c1ccc2c(c1)OCCO2,-7.88% (inactive)
19,CC(C)c1nc2sc3ccccc3c(=O)c2c(=O)n1Cc1ccccc1,-7.18% (inactive)
20,COc1ccc(C#Cc2c(-c3ccsc3)oc3ccc(-c4cc(OC)c(OC)c(OC)c4)cc23)cc1,0.45% (inactive)
21,COc1ccc(-c2oc3ccc(N4CCOCC4)cc3c2C#CC2(O)CCCCC2)cc1,89.2% (inactive)
22,COc1ccc(-c2ccc3oc(-c4ccc(OC)cc4)c(C#CC4(O)CCCCC4)c3c2)cc1,18.4% (inactive)
23,Nc1ccc(C#Cc2c(-c3ccsc3)oc3ccc(N4CCOCC4)cc23)cc1,61.1% (inactive)
24,CCOc1ccc(C(c2c(NC(=O)c3ccccc3)sc(C)c2C)N2CCN(C)CC2)cc1 (configuration not stated),17.1% (inactive)
25,c1ccc(C(c2ccccc2)N2CCN(C(c3ccccn3)c3nnnn3C3CCCC3)CC2)cc1 (configuration not stated),6.45% (inactive)

row,Structure (SMILES),inhibition
1,COc1cc(OC)c2c(=O)cc(-c3cccnc3)oc2c1,-11.6% (inactive)
2,CSc1sc(-c2n[nH]c(=S)n2C)c2c1C=CCC2,5.83% (inactive)
3,COC(=O)c1c(NC(=O)c2ccccc2)sc(Cc2ccccc2)c1C,-9.2% (inactive)
4,COC(=O)c1c(NC(=O)c2ccccc2)sc(C(N)=O)c1C,-3.85% (inactive)
5,CC(O)CCC(=O)NNC1CC(=O)N(c2ccccc2)C1=O (configuration not stated),-8.86% (inactive)
6,C=CCN(c1ccccc1)S(=O)(=O)c1cccc(C(=O)O)c1,-12.8% (inactive)
7,Cc1ccc(C)c(-n2nnnc2Sc2nc([N+](=O)[O-])nn2C)c1,-10.2% (inactive)
8,Cc1ccc(-n2nnnc2Sc2nc([N+](=O)[O-])nn2C)cc1,0.83% (inactive)
9,Cc1ccc(C2(c3noc(CN4CCC(c5ccncc5)CC4)n3)CCCC2)cc1,13.7% (inactive)
10,O=CC1=C(N2CCOCC2)/C(=C\c2ccccc2)CC1,0.77% (inactive)
11,O=C(O)c1ccc(N/N=C/C2=C(N3CCOCC3)C(=C\c3ccccc3)/CC2)cc1,-3.9% (inactive)
12,CC(=O)Nc1ccc(NC(=O)/C=C/c2cccc(C(F)(F)F)c2)cc1,0.39% (inactive)
13,CCc1ccc2c(c1)C(c1ccncc1)=NNC(c1ccccc1)=N2,8.68% (inactive)
14,CCCC(=O)Nc1nnc(SCC(=O)Nc2ccc3c(c2)OCO3)s1,5.81% (inactive)
15,CN1CCN(C(=O)c2ccc(CSc3nc4ccncc4n3Cc3ccc(F)cc3)cc2)CC1,-0.01% (inactive)
16,COc1ccc2nc(C)cc(C(=O)O)c2c1,0.85% (inactive)
17,O=C(COc1ccccc1)N1CCN(C/C=C/c2ccccc2)CC1,-6.49% (inactive)
18,O=C(CN1CCN(C/C=C/c2ccccc2)CC1)Nc1ccc(F)cc1F,-0.62% (inactive)
19,O=C(COc1ccc(Cl)cc1)N1CCN(C/C=C/c2ccccc2)CC1,0.36% (inactive)
20,COc1ccc(C)cc1NC(=O)CN1CCN(C/C=C/c2ccccc2)CC1,-3.7% (inactive)
21,O=C(CN1CCN(C/C=C/c2ccccc2)CC1)Nc1ccccc1C(=O)NC1CC1,-0.65% (inactive)
22,COc1ccccc1NC(=O)C(C)N1CCN(C/C=C/c2ccccc2)CC1 (configuration not stated),11.9% (inactive)
23,Cc1n[nH]c(=O)nc1NCc1ccc(Cl)cc1,0.09% (inactive)
24,CC(C)(C)NC(=O)COC(=O)CCC(=O)c1ccc(F)cc1,-0.61% (inactive)
25,Cc1ccc(/C=N/NC(=O)CNC(=O)c2ccc(S(=O)(=O)N(C)C)cc2)cc1,-4.56% (inactive)

row,Structure (SMILES),inhibition
1,Cc1ccnc(NS(=O)(=O)c2ccc(NC(=O)/C=C/c3cccs3)cc2)n1,11.1% (inactive)
2,CCOC(=O)C1C(c2ccccc2)NC(=S)NC1(C)O (configuration not stated),1.27% (inactive)
3,COc1ccc(Nc2ncc(C(=O)O)c3ccccc23)cc1,5.05% (inactive)
4,Cc1cc2ccc(C)c(C)c2nc1SCC(=O)c1cccs1,-3.91% (inactive)
5,Nc1nc(NCC2CCCO2)nc(NCC2CCCO2)c1[N+](=O)[O-] (configuration not stated),-0.89% (inactive)
6,O=C(CCCCCN1C(=O)C2C3C=CC(C3)C2C1=O)Nc1nccs1 (configuration not stated),-6.21% (inactive)
7,CCc1cccc(C)c1NC(=S)N1CCCCC1c1cccnc1 (configuration not stated),1.2% (inactive)
8,COC(=O)C(C#N)c1nc2ccccc2nc1N1CCN(Cc2ccc3c(c2)OCO3)CC1 (configuration not stated),-4.28% (inactive)
9,CC(C)COC(=O)C(C#N)c1nc2ccccc2nc1N1CCN(Cc2ccc3c(c2)OCO3)CC1 (configuration not stated),2.75% (inactive)
10,CC(N=C1NC(C)(C)Cc2ccccc21)C(=O)O (configuration not stated),-3.94% (inactive)
11,Cn1c(Cn2c(=O)sc3ccccc32)nnc1SCC(=O)NC1CCCC1,-8.44% (inactive)
12,Cc1cc(C)n(C(=O)c2ccccc2[N+](=O)[O-])n1,6.43% (inactive)
13,Cc1cc(C)n(C(=O)c2ccc([N+](=O)[O-])cc2N)n1,-10.3% (inactive)
14,CC1C=CCC2C(=O)N(c3ccc(Cl)cc3O)C(=O)C12 (configuration not stated),10.7% (inactive)
15,COc1ccc2nc(/N=C(\N)NC(=O)C(C)(C)C)nc(C)c2c1,14.9% (inactive)
16,Cc1ccc2nc(/N=C(\N)NC(=O)N3c4ccccc4Sc4ccccc43)nc(C)c2c1,94.5% (inactive)
17,COc1ccc(CN(CC2CCC(C(=O)O)CC2)C(=S)Nc2cc(C)ccc2C)cc1 (configuration not stated),4.91% (inactive)
18,O=C(NC1CSC/C1=N\O)c1ccccc1 (configuration not stated),-2.37% (inactive)
19,COc1ccccc1/C=C/C(=O)c1ccccc1,5.69% (inactive)
20,COc1ccccc1/C=C/C(=O)c1ccc(Cl)cc1,19.9% (inactive)
21,COc1ccc(/C=C/C(=O)c2ccc(Cl)cc2)c(OC)c1,7.24% (inactive)
22,O=C(/C=C/c1ccccc1Cl)c1ccc(O)cc1,36.8% (inactive)
